Bioassay records from PubChem.
KB-3-1 tox = kills parental KB-3-1 adenocarcinoma cells; AID 1347075; 400,000 compounds, 1.4% hits; Potency, µM (doses to about 46.1 µM), usual class: cytotoxic; KB-3-1 viability, CellTiter-Glo ATP luminescence, 72 h; note: % is set by controls: 0 for no effect and ±100 for the full control effect; nearly all actives have a fitted effect of over 60% in size
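Here the drug-naive KB-3-1 line serves as comparator for MDR sub-line selectivity; cells received compound titrations, 72 h at 37 °C, then CellTiter-Glo readout.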
ELG1 repair inh = ELG1-dependent DNA repair inhibition; HEK293T ELG1-luciferase reporter, luminescence, 16 h; DNA damage induced by 5-fluorouridine; Potency, µM (highest dose often 46.1 µM), without a hit: at the top dose activity change, negative = inhibition, actives largely listed as inhibitors; 330,000 compounds, 2.3% hits; AID 504467; note: % is set by controls: 0 for no effect and ±100 for the full control effect; nearly all actives have a fitted effect of over 55% in size
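Overnight (16 hr) co-exposure of 2,000 cells/well to 5-fluorouridine and compound at 37 °C preceded detection. Luciferase was quantified via ONE-Glo luminescence; loss of signal denotes inhibition.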
MCF10A rereplic = inducers of DNA re-replication in MCF 10A breast cells | 350,000 compounds, 2.9% hits | Potency, µM (doses to about 46.1 µM), without a hit: at the top dose activity, positive = re-replication, actives largely listed as activators | AID 624296 | MCF 10A DNA re-replication, Hoechst nuclear intensity, 48 h; note: % of control where 0% means no effect; nearly all actives have a fitted effect of over 50% in size
SW480 rereplic = DNA re-replication induction in SW480 cells; SW480 DNA re-replication, Hoechst DNA content imaging, 48 h; 340,000 compounds, 1.8% hits; Potency, µM (titrated, usually from 46.1 µM), for the others: at the top dose re-replication activation, hits mostly activators; note: % of control where 0% means no effect; nearly all actives have a fitted effect of over 55% in size
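First, 250 cells per well were seeded. Next, compound or vehicle (23 nL) was pinned in, plates sat 48 hr at 37 C. Finally Hoechst was added for 40 min before fluorescence scanning.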
KB-V1 cytotox = KB-V1 MDR subline cytotoxicity; KB-V1 MDR cells viability, CellTiter-Glo, 72 h; Potency, µM (highest dose often 46.1 µM), actives largely listed as cytotoxic; 400,000 compounds, 3.4% hits; note: % is set by controls: 0 for no effect and ±100 for the full control effect; nearly all actives have a fitted effect of over 60% in size
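Cells of the MDR subline KB-V1 are plated, dosed with compound at multiple concentrations, and incubated 72 h at 37 degrees C; CellTiter-Glo is then added and luminescence read after 10 min.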
ELG1 FLuc counter = luciferase inhibition in cell-free luciferin readout for ELG1 hits; shares compounds with ELG1 repair inh; cell-free firefly luciferase luminescence counter-screen, ViewLux; Potency, µM (doses to about 46.1 µM), without a hit: at the highest dose activity change, negative = inhibition, usual class: inhibitors; 350 compounds, 3% hits; AID 624247; note: % is set by controls: 0 for no effect and ±100 for the full control effect
ELG1-Luc inh = inhibits ELG1-dependent DNA repair in HEK293T cells, confirmed; shares compounds with ELG1 repair inh; HEK293T ELG1-luciferase levels, luminescence; cells co-treated with 5-fluorouridine; Potency, µM (top dose mostly 46.1 µM), inactives show at the top dose activity change, negative = inhibition, hits mostly inhibitors; 670 compounds, 68% hits; note: % is set by controls: 0 for no effect and ±100 for the full control effect; nearly all actives have a fitted effect of over 55% in size
Target sequence (Q96QE3 whole entry, looked up): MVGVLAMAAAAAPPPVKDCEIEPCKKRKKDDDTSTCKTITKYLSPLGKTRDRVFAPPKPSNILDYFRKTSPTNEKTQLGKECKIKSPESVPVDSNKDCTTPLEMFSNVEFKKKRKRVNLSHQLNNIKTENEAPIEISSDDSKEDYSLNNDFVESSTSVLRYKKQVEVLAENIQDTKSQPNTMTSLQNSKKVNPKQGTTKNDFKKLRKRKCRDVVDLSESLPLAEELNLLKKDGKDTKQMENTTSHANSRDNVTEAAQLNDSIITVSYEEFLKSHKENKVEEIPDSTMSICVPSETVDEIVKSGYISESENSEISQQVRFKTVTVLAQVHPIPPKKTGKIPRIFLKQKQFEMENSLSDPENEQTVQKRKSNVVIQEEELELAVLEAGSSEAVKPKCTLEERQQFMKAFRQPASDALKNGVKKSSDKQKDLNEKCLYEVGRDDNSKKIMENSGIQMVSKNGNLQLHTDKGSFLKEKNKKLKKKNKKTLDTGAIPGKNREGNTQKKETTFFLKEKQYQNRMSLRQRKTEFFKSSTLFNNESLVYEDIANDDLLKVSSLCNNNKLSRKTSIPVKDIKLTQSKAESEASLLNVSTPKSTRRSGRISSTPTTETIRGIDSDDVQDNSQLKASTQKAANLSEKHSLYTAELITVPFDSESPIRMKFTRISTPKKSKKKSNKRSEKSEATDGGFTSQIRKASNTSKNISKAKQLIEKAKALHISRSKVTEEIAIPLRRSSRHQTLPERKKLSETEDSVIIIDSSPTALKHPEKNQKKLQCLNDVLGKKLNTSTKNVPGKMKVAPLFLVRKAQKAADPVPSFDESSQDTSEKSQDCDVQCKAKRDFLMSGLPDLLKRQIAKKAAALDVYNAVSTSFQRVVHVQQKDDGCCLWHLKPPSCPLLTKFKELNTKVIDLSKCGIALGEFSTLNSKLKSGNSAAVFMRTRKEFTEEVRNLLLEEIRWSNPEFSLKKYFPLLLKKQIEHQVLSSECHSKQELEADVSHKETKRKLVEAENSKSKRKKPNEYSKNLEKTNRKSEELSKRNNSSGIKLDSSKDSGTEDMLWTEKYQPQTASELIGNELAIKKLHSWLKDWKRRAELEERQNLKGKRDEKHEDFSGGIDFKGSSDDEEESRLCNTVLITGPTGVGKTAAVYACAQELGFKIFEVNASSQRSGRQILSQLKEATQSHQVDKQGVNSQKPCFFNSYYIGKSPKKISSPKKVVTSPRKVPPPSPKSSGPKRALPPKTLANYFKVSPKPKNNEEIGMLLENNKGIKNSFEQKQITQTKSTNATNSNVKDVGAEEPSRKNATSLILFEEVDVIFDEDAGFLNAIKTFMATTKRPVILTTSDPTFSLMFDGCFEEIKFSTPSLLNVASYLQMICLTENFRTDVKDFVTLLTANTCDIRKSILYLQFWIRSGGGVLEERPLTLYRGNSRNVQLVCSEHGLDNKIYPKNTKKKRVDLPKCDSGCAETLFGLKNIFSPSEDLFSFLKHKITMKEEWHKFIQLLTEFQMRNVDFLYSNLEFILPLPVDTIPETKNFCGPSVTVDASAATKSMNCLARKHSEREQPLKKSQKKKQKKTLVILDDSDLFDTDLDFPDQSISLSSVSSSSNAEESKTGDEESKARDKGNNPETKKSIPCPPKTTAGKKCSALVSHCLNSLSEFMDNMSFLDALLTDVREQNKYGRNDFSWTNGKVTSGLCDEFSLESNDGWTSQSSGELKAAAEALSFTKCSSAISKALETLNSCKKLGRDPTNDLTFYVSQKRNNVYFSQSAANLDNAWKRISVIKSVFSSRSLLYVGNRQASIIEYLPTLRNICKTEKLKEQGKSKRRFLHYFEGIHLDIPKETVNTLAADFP
ELG1 MMS Luc = MMS-stimulated human ELG1 repair inhibition, confirmed; shares compounds with ELG1 repair inh; HEK293T luciferase-tagged ELG1 level, MMS stimulated; Potency, µM (highest dose often 46.1 µM), for inactives: at the top dose activity change, negative = inhibition, most hits filed as inhibitors; 670 compounds, 53% hits; AID 624249; note: % is set by controls: 0 for no effect and ±100 for the full control effect; nearly all actives have a fitted effect of over 60% in size
ELG1 5-FU = confirmation of ELG1 repair inhibitors: viability with 5FU. Potency, µM (titrated, usually from 46.1 µM), for the others: at the top dose activity change, negative = viability loss, actives largely listed as cytotoxic. shares compounds with ELG1 repair inh. cell viability with 5-FU, ELG1-dependent repair. 670 tested, under 10 active. AID 624250;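 note: ELG1-luc HEK293T cells cotreated with 5-fluorouridine at 10 µM final; viability measured 16 h after compound addition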
ELG1 MMS cell = confirmation of ELG1 repair inhibitors: viability with MMS; Cell viability with MMS, ELG1-dependent DNA repair; 670 compounds, 33% hits; shares compounds with ELG1 repair inh; Potency, µM (highest dose often 46.1 µM), for inactives: top-dose activity change, negative = viability loss, actives largely listed as cytotoxic;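 note: ELG1-luc HEK293T cells co-treated with 10 µM MMS; viability read 16 h after compound addition; % is set by controls: 0 for no effect and ±100 for the full control effect; nearly all actives have a fitted effect of over 60% in size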
Cell viab unstim = counter-screen for ELG1 repair inhibitors: unstimulated cell viability; cell viability counter-screen, unstimulated, luminescence; 900 compounds, 8% hits; Potency, µM (doses to about 45.9 µM), inactives show top-dose activity change, negative = loss of viability, hits mostly cytotoxic; shares compounds with ELG1 repair inh;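 note: compound exposure lasted 16 hours before reading; % is set by controls: 0 for no effect and ±100 for the full control effect; nearly all actives have a fitted effect of over 55% in size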
FLuc biochem = firefly luciferase inhibition counter-screen. shares compounds with ELG1 repair inh. purified firefly luciferase, luminescence counter-screen. Potency, µM (series often up to 57.5 µM), for inactives: at the top dose activity, negative = inhibition, actives largely listed as inhibitors. 350 compounds, 10% hits. AID 624253; note: % is set by controls: 0 for no effect and ±100 for the full control effect
* = called active by the depositor; i = inactive; ? = inconclusive; / = no result shown; [ ] = remark or other dose. A selection: hits, their analogues and other compounds. The true share with any hit is near 8.1%. Calls come from the whole dose curve; as a rule, active = well fitted curve in the direction sought with a large enough effect; inconclusive = small, poorly fitted or top-dose-only effect, or another doubt; inactive = no such curve, though single readings can be large; an effect the other way counts as inactive or inconclusive. Potency is the fitted concentration of half-maximal effect.

SMILES	KB-3-1 tox	ELG1 repair inh	MCF10A rereplic	SW480 rereplic	KB-V1 cytotox	ELG1-Luc inh	ELG1 MMS Luc	ELG1 5-FU	ELG1 MMS cell	Cell viab unstim	others
O=C(c1cc2ccccc2[nH]1)c1cc2cc(O)ccc2[nH]1	i	/	/	/	i	/	/	/	/	-0.7%
OCC1(Cc2ccc(Cl)cc2)CCN(Cc2ccccc2F)CC1	?	-8.9%	12.1%	-9.0%	i	/	/	/	/	/
N#C/C(=C\c1cccnc1)c1ccccn1	i	?	15.1%	-15.6%	i	/	/	/	/	4.3%	ELG1 FLuc counter=44.4%;FLuc biochem=-3.0%
CCOc1ccc(CCNc2nc3c(c(=O)n(C)c(=O)n3C)n2CC)cc1OCC	14.6µM*	?	0.5%	-0.9%	?	14.1µM*	11.2µM*	4.3%	-17.7%	-7.2%	ELG1 FLuc counter=-10.6%;FLuc biochem=1.2%
COC(=O)COn1c(SC(C)C)nc2ccccc2c1=O	i	15.7%	1.1%	1.2%	i	/	/	/	/	/
COc1cc(/C=N/NC(=O)Nc2cccc3nsnc23)cc(OC)c1OC	i	2.31µM*	3.26µM*	?	i	1.58µM*	?	?	-9.9%	?
CCOc1cccc(C(=O)Nc2nc(-c3ccc(S(=O)(=O)N4CCOCC4)cc3)cs2)c1	i	?	-0.4%	-4.4%	i	/	/	/	/	/
Cc1ccc(Cn2ccc(NC(=O)c3nc4ncccn4n3)n2)cc1	i	/	2.0%	0.6%	i	/	/	/	/	/
Cc1ccc(N(C)C(=O)c2cc(S(=O)(=O)N3CCCCC3)c[nH]2)cc1	i	3.66µM*	1.7%	-3.7%	i	?	3.3%	-4.9%	-4.4%	-14.1%
CCOC(=O)C1CCCN(C(=O)c2ccc(NS(=O)(=O)c3ccc4[nH]c(=O)[nH]c4c3)cc2)C1 (configuration not stated)	i	-0.2%	-3.0%	-16.1%	i	/	/	/	/	/
COc1ccc(-c2cc(C(F)F)n3ncc(C(=O)Nc4ccc(C(=O)N5CCOCC5)cc4)c3n2)cc1	i	2.59µM*	-1.2%	4.9%	i	2.81µM*	-27.7%	?	5.9%	?
COc1ccc(/C=N/NC(=O)c2cnccn2)c(OC)c1OC	i	-5.0%	-0.9%	1.7%	i	/	/	/	/	/
O=C(C1CC(c2ccc(F)cc2)=NO1)N1CCCCC1 (configuration not stated)	i	?	5.2%	-24.8%	i	/	/	/	/	/
CC(C)(C)OC(=O)C[C@@H]1C/C=C\C[C@@H](CC(=O)N[C@H](CO)Cc2ccccc2)C(=O)N2CCC[C@H]2COC1=O	i	2.91µM*	21.2%	7.1%	i	?	?	-1.9%	-7.2%	?
O=C(COc1ccc2c3c(c(=O)oc2c1)CCCC3)NC(Cc1ccc(Cl)cc1)C(=O)O (configuration not stated)	i	?	1.8%	-61.8%	i	/	/	/	/	/
Cc1nc(N2CCN(S(=O)(=O)c3ccc(F)cc3)CC2)c2c(C)c(C)sc2n1	i	0.7%	17.4%	-3.1%	?	-10.1%	9.8%	8.7%	-0.9%	-1.4%	ELG1 FLuc counter=24.7%;FLuc biochem=1.5%
O=C(Nc1ccncc1)C1CC1c1ccccc1 (configuration not stated)	i	0.146µM*	1.1%	-1.2%[9.22 µM]	i	?	14.1µM*	-1.0%	15.8µM*	-1.9%	ELG1 FLuc counter=-0.5%;FLuc biochem=-5.0%
O=C(Nc1ccccc1)C1=C(O)CC(c2ccc(Cl)cc2)N2CCN=C12 (configuration not stated)	i	24.4%	11.9%	0.6%	?	/	/	/	/	/
COc1ccc(-c2cc(C(F)F)n3ncc(C(=O)N4CCc5ccccc54)c3n2)cc1	i	0.517µM*	4.61µM*	7.31µM*	?	4.45µM*	?	?	?	-10.8%	ELG1 FLuc counter=19.1%;FLuc biochem=4.3%
C[C@H](CO)N1C[C@H](C)[C@@H](CN(C)C(=O)Nc2ccc(C(F)(F)F)cc2)Oc2c(NC(=O)Nc3ccccc3)cccc2C1=O	?	0.517µM*	?	18.2%	i	6.29µM*	-12.7%	?	-7.3%	?	ELG1 FLuc counter=-11.2%;FLuc biochem=?
COc1ccc(C2=Nn3c(nnc3-c3ccncc3)SC2)cc1	i	2.31µM*	16.6%	?	i	6.29µM*	?	-1.7%	-6.2%	-11.5%	ELG1 FLuc counter=-3.1%;FLuc biochem=-9.6%
Cc1nn(C(C)C(=O)NCc2ccccc2F)c(=O)c2nn(-c3ccccc3)c(C)c12 (configuration not stated)	i	1.4%	-0.7%	-13.2%	i	/	/	/	/	/
Cn1c(=O)c(=O)n(C)c2cc(S(=O)(=O)CCC(=O)Nc3ccccc3C(F)(F)F)ccc21	i	/	/	/	?	/	/	/	/	/
C=CCn1c2ccccc2c2n[nH]c(=S)nc21	i	3.8%	2.6%	1.1%	?	/	/	/	/	/
Cc1cc(C(=O)CSc2nnc(NCc3ccccc3)s2)c(C)n1C	?	-35.5%	?	?	?	/	/	/	/	/
SMILES	KB-3-1 tox	ELG1 repair inh	MCF10A rereplic	SW480 rereplic	KB-V1 cytotox	ELG1-Luc inh	ELG1 MMS Luc	ELG1 5-FU	ELG1 MMS cell	Cell viab unstim	others
CCOC(=O)C1CCN(c2cc3c(cc2NC(=O)c2ccccc2Br)n(C)c(=O)n3C)CC1	i	9.2µM*	1.6%	-22.0%	i	7.92µM*	?	?	6.5%	-0.8%	ELG1 FLuc counter=0.3%;FLuc biochem=0.5%
CN1/C(=C\C(=O)C[n+]2ccc3ccccc3c2)C(C)(C)c2ccccc21	?	1.16µM*	?	?	i	?	1.99µM*	-6.2%	2.81µM*	?
CC(=O)c1c(C)[nH]c(C(=O)Nc2cccc(S(=O)(=O)N3CCCC3)c2)c1C	?	?	?	-4.5%	i	/	/	/	/	?
COc1ccc(CN(C)CC(=O)Nc2ccc(SC(F)F)cc2)cc1OC	i	?	24.8%	-1.3%	?	/	/	/	/	/
O=C(CN1CCN(S(=O)(=O)c2ccccc2)CC1)Nc1ccc(Cl)c([N+](=O)[O-])c1	?	?	-0.3%	-0.4%	?	/	/	/	/	/
COc1ccccc1/C=N/NC(=O)c1cccc2ccccc12	i	13.5%	-3.1%	?	i	/	/	/	/	/
